Test results published in PubChem BioAssay (NCI).
This is part of a sample that, as a whole, favours compounds with a hit. Of some 79,000 tested, about 15% had one in any assay. Unmarked numbers belong to inactive results. Calls of active or inactive are those of the source. No stated cut-off is given here; in the data, active means growth inhibition above about 70%; inactive means the rest.

Key:
[1] = NCI Yeast Anticancer Drug Screen. Data for the rad50 strain (AID 155);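 further: 0% = growth of vehicle-only cultures of the same strain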; conditions: S. cerevisiae rad50 strain growth inhibition, hits give high values
Method in brief: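 A DNA repair-deficient yeast mutant serves as the test organism; compound-induced growth inhibition is calculated against vehicle-treated cells.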

[2] = NCI Yeast Anticancer Drug Screen. Data for the mec2-1 strain (AID 157); conditions: S. cerevisiae mec2-1 strain, hits give high values
Method in brief: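 Each compound was tested on mec2-1 yeast, a strain altered in DNA damage repair or cell cycle control. Growth inhibition is reported relative to vehicle.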

[3] = NCI Yeast Anticancer Drug Screen. Data for the sgs1 mgt1 strain (AID 161);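 further: 0% = growth of cultures given vehicle only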; conditions: S. cerevisiae sgs1 mgt1 strain, hits give high values
Method in brief: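 Test agents were incubated with a DNA-repair-mutant yeast strain. Growth was then read and compared against vehicle-treated controls.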

[4] = NCI Yeast Anticancer Drug Screen. Data for the cln2 rad14 strain (AID 165);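 further: 0% = growth equal to vehicle treated cultures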; conditions: S. cerevisiae cln2 rad14 strain, hits give high values
Method in brief: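 Test compounds were added to cln2 rad14 yeast cultures; inhibition of growth was then determined by comparison with vehicle treatment.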

[5] = NCI Yeast Anticancer Drug Screen. Data for the bub3 strain (AID 167); conditions: S. cerevisiae bub3 mutant strain, hits give high values
Method in brief: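 Inhibition values come from growth of compound-treated mutant yeast normalised to vehicle-treated controls.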

[6] = NCI Yeast Anticancer Drug Screen. Data for the mlh1 rad18 strain (AID 175); conditions: S. cerevisiae mlh1 rad18 strain growth inhibition, hits give high values
Method in brief: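 Inhibition values reflect reduced growth of mutant yeast versus vehicle-treated controls following compound exposure; the mutations affect DNA damage repair.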

[7] = at 5.0 µM (retest, dose inferred, filed as 0.5)
[8] = at 50.0 µM (retest, dose inferred, filed as 5.0)

SMILES | growth inhibition [1, 7] | growth inhibition [1, 8] | growth inhibition ([1]; at 50.0 µM) | growth inhibition [2, 7] [%] | growth inhibition [2, 8] | growth inhibition ([2]; at 50.0 µM) | growth inhibition [3, 7] | growth inhibition [3, 8] | growth inhibition ([3]; at 50.0 µM) | growth inhibition [4, 7] [%] | growth inhibition [4, 8] | growth inhibition ([4]; at 50.0 µM) | growth inhibition [5, 7] | growth inhibition [5, 8] | growth inhibition ([5]; at 50.0 µM) | growth inhibition [6, 7] | growth inhibition [6, 8] | growth inhibition ([6]; at 50.0 µM)
Cc1nn(C(=O)c2ccccc2O)c2c1C(c1ccc([N+](=O)[O-])cc1)SC(N)=N2 (stereo not given) | 6% | 81% (active) | 35.5% | -4 | 80% (active) | 47% | -1% | 89% (active) | 69.5% | -8 | 36% | 12.3% | -8% | 71% (active) | 91.2% (active) | 10% | 96% (active) | 53.4%
CCOc1ccc(C(OC)OC)cc1[N+](=O)[O-] | 3% | -7% | -12.1% | -1 | 3% | -6.9% | -11% | -7% | -25.1% | -4 | 0% | 87.5% (active) | 0% | 1% | -0.8% | -1% | -7% | 10%
CN1C(Cl)=NS(=O)(=O)c2ccccc21 | 18% | 22% | -23% | 14 | 19% | -5.6% | 9% | 18% | -12.4% | 20 | 20% | -1.3% | 15% | 11% | 6.35% | 15% | 25% | 8.95%
CC(C=O)Cc1ccccc1 (stereo not given) | 2% | -6% | -8.9% | 5 | -1% | -8.05% | 3% | -4% | -3.35% | -2 | -8% | 37% | -1% | -4% | 10.3% | -4% | -8% | -1.45%
COC(=O)CSC(=S)Nc1ccc(Cl)cc1 | 3% | 92% (active) | 83.5% (active) | -6 | 96% (active) | 4.25% | -4% | 97% (active) | 44.3% | -5 | 60% | -74.6% | -7% | 85% (active) | 36.5% | 7% | 98% (active) | 51.4%
O=C1c2ccccc2C(=O)c2c1cccc2[N+](=O)[O-] | 84% (active) | 90% (active) | 90.9% (active) | 67 | 86% (active) | 73% (active) | 80% (active) | 88% (active) | 86% (active) | 69 | 86% (active) | 85.2% (active) | 82% (active) | 88% (active) | 71.4% (active) | 85% (active) | 90% (active) | 83.8% (active)
O=C(Nc1c(Cl)cc([N+](=O)[O-])cc1Cl)/C(=N\Nc1cccc(Cl)c1)c1c(O)c2ccccc2oc1=O | 15% | 15% | 69% | 25 | 25% | 18.1% | 14% | 14% | -1% | 8 | 8% | 25.7% | 5% | 5% | 31% | 26% | 26% | 47.3%
OC(C1CCCCN1)C1CC(c2ccccc2)Nc2c(Cl)cc(Cl)cc21 (stereo not given) | 9% | 99% (active) | 99.4% (active) | -2 | 99% (active) | 99.5% (active) | -1% | 99% (active) | 99.4% (active) | -4 | 99% (active) | 99% (active) | 1% | 99% (active) | 49.5% | 6% | 99% (active) | 99.4% (active)
O=[N+]([O-])c1ccc(/C=C/[n+]2ccc3ccccc3c2)o1 | 29% | 93% (active) | 98.8% (active) | 24 | 91% (active) | 98.8% (active) | 40% | 98% (active) | 98.9% (active) | -6 | 95% (active) | 96.2% (active) | 10% | 97% (active) | 99.2% (active) | 52% | 97% (active) | 99% (active)
NCCc1ccc2oc3cc(=O)c4ccccc4c-3nc2c1 | 3% | 22% | 45.4% | -1 | 30% | 24.7% | 7% | 46% | 43.8% | 1 | 8% | 28.7% | 0% | 30% | 56.2% | 3% | 41% | 80.8% (active)
